# Test results reported in PubChem BioAssay (NCATS).
# Values joined by “and” are separate entries in the source; they are usually repeats but may differ in a detail not shown here. Equal entries are not always repeated. Records with an inconclusive call do not appear. Unmarked numbers belong to inactive results. Active and inactive are the calls of the source. Calls come from the whole dose curve; as a rule, active = well fitted cell-killing curve with a large enough effect; inconclusive = small, poorly fitted or top-dose-only effect; inactive = no such curve, though single readings can be large or run the other way.
# Assay: qHTS of pediatric cancer cell lines to identify multiple opportunities for drug repurposing: Confirmatory screen for U-2 OS cells (AID 1347122); note: nearly all actives have a fitted effect of over 65% in size;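 for activity change, negative = cytotoxicity: plate controls were DMSO for no effect and bortezomib for full effect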
# Conditions: U-2 OS osteosarcoma cell viability; series mostly up to 45.9 µM; activity change, negative = cytotoxicity: at the top concentration
# How it was run: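 Viability after 48 h compound treatment at 37C, 500-1,000 cells/well, read as ATP luminescence with CellTiter-Glo. Primary screens used 11-point (MIPE, 0.78 nM-46 µM) or 8-point (NPC, 0.59 nM-46 µM) final concentrations; follow-up screens used 11-point dilutions.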
# Potency is the fitted concentration of half-maximal effect.
Compound,outcome,Potency,"activity change, negative = cytotoxicity"
OC[C@H]1O[C@@H](n2cnc3c2NC=NC[C@@H]3O)C[C@H]1O,inactive,,
COc1cc(N2CCC(N3CCN(C)CC3)CC2)ccc1Nc1ncc(Cl)c(Nc2ccccc2S(=O)(=O)C(C)C)n1,,0.465 µM (active),
Nc1ncnc2c1ncn2[C@@H]1O[C@@H](CO)[C@H](O)[C@H]1O,,,-11.2% [at 29.5 µM]
COc1ccc(-c2nc(N3CCOCC3)c3sc(CN(C)c4ncc(C(=O)NO)cn4)cc3n2)cn1,,0.522 µM (active),
CC1(C)O[C@H]2C[C@@H]3[C@H]4CCC5=CC(=O)C=C[C@]5(C)[C@@]4(F)[C@@H](O)C[C@]3(C)[C@]2(C(=O)CO)O1,,,29%
CC1(C)S[C@H]2[C@H](NC(=O)[C@@H](N)c3ccc(O)cc3)C(=O)N2[C@@H]1C(=O)O,inactive,,
CCc1ccc(OCc2ccccc2C(=O)Nc2ccc3nc(C)cc(N)c3c2)cc1,,8.27 µM (active),
O=c1cc(-c2ccc(O)cc2)oc2cc(O)cc(O)c12,,,35.5%
CCOc1ccc(Nc2nc(-c3c(C)nc4ccccn34)cs2)cc1,,0.165 µM (active),
COc1cc2ncnc(Nc3ccc(F)c(Cl)c3)c2cc1OCCCN1CCOCC1,,26.9 µM (active),
CN(C)C1CCN(C(=O)c2ccc(NC(=O)Nc3nc(N4CCOCC4)nc(N4CCOCC4)n3)cc2)CC1,,3.69 µM (active),
CC[C@]1(O)C[C@@H]2CN(CCc3c([nH]c4ccccc34)[C@@](C(=O)OC)(c3cc4c(cc3OC)N(C)[C@H]3[C@@](O)(C(=O)OC)[C@H](OC(C)=O)[C@]5(CC)C=CCN6CC[C@]43[C@@H]65)C2)C1,,369 nM (active) and 1.17 µM (active),
CO[C@H]1C(=O)[C@]2(C)[C@@H](OC)C[C@H]3OC[C@@]3(OC(C)=O)[C@H]2[C@H](OC(=O)c2ccccc2)[C@]2(O)C[C@H](OC(=O)[C@H](O)[C@@H](NC(=O)OC(C)(C)C)c3ccccc3)C(C)=C1C2(C)C,,0.0185 µM (active),
NC1=N[C@@]2(c3cc(NC(=O)c4ccc(F)cn4)ccc3F)COC[C@@H]2CS1,inactive,,
CC1(C)CCC[C@@]2(C)[C@@H]1CC[C@@]1(C)OC(=O)C[C@H]21,,,-100%
NS(=O)(=O)c1cccc2c1C(=O)c1cccc(O)c1C2=O,,1.04 µM (active),
O=C1c2ccccc2-[n+]2ccc3c([nH]c4ccccc43)c21,,1.17 µM (active),
CC(=O)Nc1ccc([C@H](C)C(=O)Nc2ncc(C(C)C)s2)cc1,,1.47 µM (active),
O=C1C(Cl)=C(NCCN2CCOCC2)C(=O)c2ncccc21,,1.65 µM (active),
CC(C)(C(=O)NCC(F)(F)C(F)(F)F)C(=O)N[C@@H]1C(=O)Nc2ccccc2-c2ccccc21,,,-26.1%
CC(=O)O[C@]1(C(C)=O)CC[C@@H]2[C@@H]3C[C@H](C)C4=CC(=O)CC[C@]4(C)[C@H]3CC[C@@]21C,,,-40.6%
CC(C)n1nc(-c2ccc3oc(N)nc3c2)c2c(N)ncnc21,,0.0928 µM (active),
